mcGAS lum = inhibitors of mouse cGAS. 0.15% of 160,000 active. recombinant cGAS, Kinase-Glo ATP depletion luminescence. Q8C6L5. inhibition, % at 12.5 µM;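 further: 0% = negative control wells and 100% = reference inhibitor with no enzyme activity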
NPYLR7 ag = activates Aedes aegypti NPYLR7 receptor; activation, % at 10 µM; HEK293T NPYLR7/Galpha15, GCaMP6s calcium fluorescence; 0.15% of 270,000 active; in the data active means activation above about 40%;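 further: 0% = vehicle and 100% = reference agonist at the receptor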
hcGAS inh = inhibitors of human cGAS; Q8N884; recombinant h-cGAS, ATP depletion, Kinase-Glo luminescence; inhibition, % at 12.5 µM; AID 1259398; 0.081% of 290,000 active;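 further: 0% = vehicle reaction and 100% = reaction without DNA for no activity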
Target sequence (Q8N884 whole entry, looked up): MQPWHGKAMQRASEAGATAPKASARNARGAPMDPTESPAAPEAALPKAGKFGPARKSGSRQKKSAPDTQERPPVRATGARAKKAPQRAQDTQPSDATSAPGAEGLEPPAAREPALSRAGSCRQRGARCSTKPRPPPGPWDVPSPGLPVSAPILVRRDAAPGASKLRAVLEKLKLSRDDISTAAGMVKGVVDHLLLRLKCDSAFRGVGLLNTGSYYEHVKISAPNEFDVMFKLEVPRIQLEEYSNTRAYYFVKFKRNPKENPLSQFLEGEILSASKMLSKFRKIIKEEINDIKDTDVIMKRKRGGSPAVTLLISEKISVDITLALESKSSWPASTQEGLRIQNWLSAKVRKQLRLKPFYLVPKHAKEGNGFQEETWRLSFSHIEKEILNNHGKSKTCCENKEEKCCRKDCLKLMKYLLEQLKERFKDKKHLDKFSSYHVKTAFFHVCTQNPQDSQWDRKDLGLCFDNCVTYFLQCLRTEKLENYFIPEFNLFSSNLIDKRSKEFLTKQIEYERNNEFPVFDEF
Starred values were filed as active, the others as inactive; nt = no result shown; ! = repeats disagree. The list is not random: actives were taken first. Their share in the collection is about 0.28%. Unless noted, no stated cut-off is given here; in the data, active means inhibition above about 40%; inactive means the rest.

SMILES	mcGAS lum	NPYLR7 ag	hcGAS inh
COCCN(Cc1ccccn1)C(=O)/C=C/C1CCCCC1	nt	3	-11
Cc1ccc(/C=N\Nc2nc(N3CCOCC3)nc(N3CCOCC3)n2)o1	-5	-11	-3
Cc1cc(C)n(CCN(C)C(=O)C2CC(=O)N(C(C)(C)C)C2)n1 (stereo unspecified)	-4	nt	-1
CC(C)CN1C(=O)SC(Nc2ccccc2)C1=O (stereo unspecified)	-5	16	-8
O=C(CCCc1cccs1)N1CCCC(CNS(=O)(=O)c2cccs2)C1 (stereo unspecified)	nt	21	-5
O=C(O)CCCN1C(=O)/C(=C\c2ccc(O)cc2)SC1=S	-1	61	-4
Cc1ccc(-c2csc(-n3nc(C)cc3NC(=O)c3cc(=O)c4ccccc4o3)n2)cc1	-1	-7	0
Cn1cc(NC(=O)N2CCCC2)c2ccccc21	-8	-3	-5
CCCCN(CC(=O)N(Cc1cccn1Cc1ccccc1Cl)C1CCCCC1)S(=O)(=O)c1ccc(C(C)(C)C)cc1	-6	-4	-3
CCOc1cc(Cl)c(S(=O)(=O)N2CCC(C(N)=O)CC2)cc1Cl	-7	1	-8
COc1ccc2nc(C=Cc3cc(Br)c(O)c(OC)c3)sc2c1	nt	81*	-6
Cc1ccccc1CN(C)Cc1nc2c([nH]1)c(=O)n(C)c(=O)n2C	-6	10	-5
O=C1NC(=S)SC1=Cc1cccc(C(F)(F)F)c1	82*	1	31
COC(=O)C1=C(C)NC(=O)NC1c1ccccc1[N+](=O)[O-] (stereo unspecified)	-2	-1	-1
COCc1cc(C)nc(NN=Cc2ccc(-c3ccc(Br)cc3)o2)c1C#N	1	-25	2
COc1cccc(CCc2ccccc2C(=O)NCC2(O)CCNC2)c1 (stereo unspecified)	nt	-3	-8
O=C(CSc1nc(=O)n(CCCO)c2c1CCC2)Nc1cccc(F)c1	-5	-10	-6
CN1CCc2c(sc(NC(=O)CN3C(=O)c4ccccc4C3=O)c2-c2nc3ccccc3s2)C1	-6	2	0
O=C(c1cccnc1Cl)N1CCOC(COCc2ccccc2F)C1 (stereo unspecified)	-8	51*	-5
N#Cc1cc(I)c(O)c([N+](=O)[O-])c1	nt	-7	67*
N#CC1C(=N)Oc2cc(N)ccc2C1c1ccc(Cl)cc1Cl (stereo unspecified)	nt	6	-7
N#CC(=Cc1ccc(C#N)cc1)c1nnc2n1CCCCC2	44*	-6	-4
CCC(C)N(CC(=O)N1CCc2sccc2C1c1ccc(OC)cc1)C(=O)c1ccc(Br)cc1 (stereo unspecified)	-5	24	-3
CCc1nc2c(OCc3ccc4c(c3)OCO4)cccn2c1N(C)C(=O)c1cccc(OC)c1	-5	9	-4
CCOC=C(C#N)c1nc(C)cs1	nt	84*	-3
SMILES	mcGAS lum	NPYLR7 ag	hcGAS inh
Cc1cc(O)c(CN2CCCCC2)c2c1C(=O)/C(=C/c1cc3ccccc3o1)O2	-5	50*	-4
CCOC(=O)C1CCCN(CC(=O)N2N=C(c3ccccc3Cl)CC2c2ccc3c(c2)OCO3)C1 (stereo unspecified)	-4	-2	-4
Cc1cc(=O)n2[nH]cc(-c3ccccc3Cl)c2n1	26	3	46*
CCOc1ncccc1C(=O)N1CCOC(COCc2ccccc2F)C1 (stereo unspecified)	-4	-5	-4
Cc1cc(C=C2Sc3ccccc3N2C)cc(C)[n+]1-c1ccccc1	nt	76*	-3
CCOC(=O)c1nc2ccccc2nc1N1CCN(C(=O)N2CCOCC2)CC1	nt	52*	-6
CSCCCNC(=O)c1cn(Cc2ccccc2C)nn1	-9	nt	-8
Cc1nc2n(n1)C(=O)C(C(c1ccc(F)cc1)N1CCc3ccccc3C1)S2 (stereo unspecified)	nt	-3	-12
CC(=NNc1ncnc2sc(C)c(C)c12)c1ccccn1	nt	59*	45*
COc1ccccc1CCNC(=O)C(C1CCCC1)N1CCN(C(=O)c2ccc(C(F)(F)F)cc2)CC1 (stereo unspecified)	-4	-10	0
Cc1ccn(CCNc2nccc(-c3c(C)nn(C)c3C)n2)n1	-19	3	-1
CCc1ccc(/C=C2\C(=O)NN(c3ccc(Cl)c(Cl)c3)C2=O)cc1	15	6	-8
N#CC1C(=N)Oc2cc(N)ccc2C1c1c(Cl)cccc1Cl (stereo unspecified)	9	160*	-5
CC1(C)CNCCN1Cc1cccc(C(=O)Nc2ccc(CCO)cc2)c1	-10	-3	-1
Cc1ccc(-c2nc(NC(=O)c3ccn(C)c(=O)c3)sc2C)s1	nt	-22	-6
COCCN1C(=O)CC(CC(=O)NCc2ncccc2C)(c2ccccc2OC)C1=O (stereo unspecified)	-2	8	1
O=C(c1cncn1-c1ccc(F)cc1)N1CCN(S(=O)(=O)c2c(Cl)cccc2Cl)CC1	-5	-3	-1
COc1ccc(-c2nnc(C[C@@H]3C[C@@H](C(C)C)[C@H](CNc4ccccn4)C=C3C)o2)cc1	-4	-10	-4
OC[C@H]1O[C@@H](n2cnc3c(NC4CCCC4)nc(Cl)nc32)[C@@H](O)C1O (stereo partly specified)	nt	13	-3
COc1ccc(N=Cc2c(O)n(-c3ccccc3)c(=O)c3ccccc23)c(OC)c1	-6	-3	-5
Cc1cc(=O)n2[nH]c(C)c(-c3ccc(F)cc3)c2n1	nt	0	-1
Cn1c(=O)c2c(nc3n2CC(c2ccccc2)=NN3CCN2CCCCC2)n(C)c1=O	-9	3	-5
COc1ccc(CN2C3CCC2CC(NC(=O)c2cccc4ccccc24)C3)c(OC)c1 (stereo unspecified)	-4	4	-3
COc1ccc(/C=C2\Oc3c4c(cc(C)c3C2=O)OCN(C2CC2)C4)cc1OC	-8	1	-6
CCCN=Cc1c(-c2ccccc2)[nH]n(-c2nc3ccccc3s2)c1=O	-2	2	54*
SMILES	mcGAS lum	NPYLR7 ag	hcGAS inh
COc1cc(C(=O)C=Cc2ccc(C#N)cc2)ccc1O	64*	1	-10
O=c1c2nnc3c(-c4ccccc4)cnn3c2ccn1CC1CCCO1 (stereo unspecified)	nt	3	-15
N#CC1C(=N)SC(=N)C(C#N)C1c1cccs1 (stereo unspecified)	70*	27	74*
N#Cc1c(SCc2ccccc2C(F)(F)F)sc2c(=O)[nH]c(=O)[nH]c12	7	-3	8
Cc1ccc(C(=O)C=Cc2ccc(N(C)C)cc2)o1	nt	75*	-7
O=C(CN1C(=O)SC(=Cc2ccc(N3CCCCCC3)o2)C1=O)N1CCCCCC1	nt	45*	-3
COC(=O)C1=C(C)NC(C)=C(C(=O)OCC(C)C)C1c1ccccc1[N+](=O)[O-] (stereo unspecified)	58*	-6	5
CC(C)[C@H]1CC[C@H](C)C[C@H]1OCC(=O)NCCCN(C)c1ccccc1	1	26	-3
Cc1ccc(C(=O)Nc2ccc(N3CCN(S(=O)(=O)c4cccs4)CC3)nc2)cc1	2	9	4
CCOC(=O)C(C#N)=CNc1cnccn1	-4	11	-1
COc1ccc(/C=C2\Oc3c4c(cc(C)c3C2=O)OCN(Cc2ccncc2)C4)cc1	-6	-3	-3
COc1cccc(C(CN2CCN(C(=O)CCC3CCCC3)CC2)OCc2ccc(C#N)cc2)c1 (stereo unspecified)	-7	2	-8
CN(C)CCc1cc2c(c3c1ccc1ccccc13)OCO2	56*	2	70*
CS(=O)(=O)Nc1nc2n(n1)C(c1ccccc1)CC(c1ccc(Cl)cc1)=N2 (stereo unspecified)	nt	66*	0
Nc1nc(Cl)nc2c1ncn2[C@@H]1O[C@H](CO)[C@@H](O)[C@H]1O	nt	76*	1
Cc1nc(N2CCN(C(=O)C3CCCO3)CC2)cc(-n2cccn2)n1 (stereo unspecified)	-8	-10	-4
Cc1cc(C=C2Sc3ccccc3N2C)cc(C)[n+]1Cc1ccncc1	-2	51*	1
Cc1ccc(F)c(Oc2cc(N3CCN(C(=O)COc4ccccc4)C(C)C3)ncn2)c1 (stereo unspecified)	-4	-10	0

Screens from PubChem.
